Screening data deposited in PubChem by National Center for Advancing Translational Sciences (NCATS).
Sampled rows, rich in hits. Any-hit rate of the full collection: about 5.5%.
Chronic BCR inh: inhibitors of chronic active B-cell receptor signaling; Potency, µM (top dose mostly 46.1 µM), actives largely listed as inhibitors; actives 0.05% (n = 340,000); AID 493014; ABC-DLBCL IkBa-CBG/CBR reporter, luminescence ratio, 4 h; active = well fitted inhibition curve with a large enough effect in the signal ratio, with a control signal flat, not every such curve was filed as active; inconclusive = small, poorly fitted or top-dose-only effect, or effect the other way, or a change in a side signal; the % refers to the signal ratio
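Compounds up to 46 uM were incubated four hours with TMD8 cells whose green CBG68 luciferase is fused to IkappaBalpha; red CBR luminescence normalised the signal, and concentration-effect curves were fitted to fusion, red and ratio data.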
RORg inh: ROR gamma (mouse) transcription inhibition | Drosophila S2 Gal4-RORgamma UAS-luciferase reporter, 20 h | Potency, µM (series often up to 53.6 µM), usual class: inhibitors | actives 5.4% (n = 310,000) | P51450 | AID 2551; also: nearly all actives have a fitted effect of over 60% in size
Target sequence (P51450 whole entry, looked up, the tested form may be a part): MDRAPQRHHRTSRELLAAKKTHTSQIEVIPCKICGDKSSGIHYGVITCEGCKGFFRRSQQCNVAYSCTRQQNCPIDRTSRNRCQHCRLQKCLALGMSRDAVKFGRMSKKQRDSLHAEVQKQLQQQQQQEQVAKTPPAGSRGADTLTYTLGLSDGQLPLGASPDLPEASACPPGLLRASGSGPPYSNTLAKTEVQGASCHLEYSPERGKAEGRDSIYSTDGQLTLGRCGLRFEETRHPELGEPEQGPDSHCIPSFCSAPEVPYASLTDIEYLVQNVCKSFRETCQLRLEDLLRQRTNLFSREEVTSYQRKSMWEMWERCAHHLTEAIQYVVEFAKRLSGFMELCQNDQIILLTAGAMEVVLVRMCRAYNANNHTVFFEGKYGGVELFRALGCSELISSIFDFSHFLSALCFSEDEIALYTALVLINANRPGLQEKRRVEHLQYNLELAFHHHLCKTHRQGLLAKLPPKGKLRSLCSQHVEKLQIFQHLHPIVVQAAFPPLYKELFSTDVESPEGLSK
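Read-out: Photinus luciferase luminescence; inhibitors lower reporter signal. Insect Schneider cells with Gal4-ROR gamma fusion under metallothionein promoter, UAS reporter; 700 uM final copper sulfate induction, 20 hr, ambient temperature.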
Mito fusion yeast: mitochondrial division inhibition or fusion activation; actives 0.23% (n = 320,000); S. cerevisiae fusion-defective mutant growth rescue, CellTiterGlo 48 h; Potency, µM (series often up to 46.1 µM), usual class: activators; also: nearly all actives have a fitted effect of over 45% in size
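Compounds are tested for their ability to restore growth of mitochondrial fusion-defective yeast strains at non-permissive 37C in YPEG medium over 48 hours. Viability is quantified by luciferase luminescence.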
VP16 counter: counter-screen for ROR gamma inhibitors: Gal4-VP16 reporter | Drosophila S2 Gal4-VP16 UAS-luciferase, luminescence, 20 h | Potency, µM (doses to about 53.6 µM), hits mostly inhibitors | actives 3.5% (n = 310,000);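 also: Gal4-VP16 expression switched on by copper sulfate through the metallothionein promoter; nearly all actives have a fitted effect of over 50% in size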
uPA surface inh: inhibitors of cell surface uPA generation | cell surface uPA generation assay, qHTS | Potency, µM (titrated, usually from 38.3 µM), usual class: inhibitors | actives 0.31% (n = 330,000); active = well fitted inhibition curve with a large enough effect; inconclusive = small, poorly fitted or top-dose-only effect; inactive = no such curve, though single readings can be large or run the other way; tested in mouse RAW 264.7 cells; also: nearly all actives have a fitted effect of over 55% in size
a7 integrin act: integrin-mediated muscular dystrophy alleviation activation; alpha7betagal myoblasts, beta-gal FDG fluorescence, 48 h; Potency, µM (series often up to 38.3 µM), actives largely listed as activators; actives 0.064% (n = 350,000); AID 624291; also: nearly all actives have a fitted effect of over 60% in size
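alpha7betagal+/- myoblasts (passage 13, 250/well) treated 48 h at 37C with compounds at 1:260 dilution of DMSO stock. Lysed, then beta-galactosidase activity read as FDG fluorescence (ex 480/em 540) after 30 min, with pre-read for autofluorescence.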
Numbers stand for hits; – = inactive; ? = inconclusive; · = not tested or not shown; ! = repeats disagree; [ ] = dose if it differs, or a comment. Unless noted, calls follow the shape of the dose curve; as a rule, active = well fitted curve in the direction sought with a large enough effect; inconclusive = small, poorly fitted or top-dose-only effect, or another doubt; inactive = no such curve, though single readings can be large; an effect the other way counts as inactive or inconclusive.

SMILES | Chronic BCR inh | RORg inh | Mito fusion yeast | VP16 counter | uPA surface inh | a7 integrin act
COc1cccc(OC)c1C1=Nn2c(nnc2-c2ccccc2O)SC1 | · | ? | · | – | · | ·
CCC(C(=O)Nc1nc(C)c(C)s1)c1ccccc1 (centres undefined) | – | ? | – | ? | – | –
CCn1c(/N=C/c2ccc(OC)cc2O)nc2ccccc21 | – | 20µM | – | ? | – | –
CCN(CC)S(=O)(=O)c1cc(C(=O)Nc2cc(S(=O)(=O)N3CCOCC3)ccc2N2CCN(C)CC2)ccc1C | · | · | · | · | ? | –
Cc1nc(SCC(=O)N2CCCC2=O)nc(C)c1C | – | · | · | · | – | –
O=C(/C=C/NNC(=O)c1ccc(Br)cc1)c1ccccc1 | ? | ? | – | – | – | ?
Cc1ccc(C)c(NC(=S)N/N=C2\CCc3ccccc32)c1 | – | 7.1µM | – | 10µM | ? | –
O=[N+]([O-])c1cccc(-c2noc3c2-c2nc(Cc4cccc5ccccc45)sc2CC3)c1 | ? | · | – | · | – | –
Cc1ccc(NC(=S)N/N=C2/CCCCc3ccccc32)cc1 | – | 3.5µM | – | – | – | –
CC1C/C(=N\NC(=S)NCc2ccccc2)CC(C)(C)C1 (centres undefined) | – | 1.26µM | – | 2.82µM | – | –
Oc1ccc(Br)cc1-c1nc2cnccn2c1NC1CCCC1 | – | 22µM | – | ? | – | –
N#Cc1c(NC(=O)CSc2ncn[nH]2)sc2c1CCCCC2 | ? | 0.398µM | – | 0.159µM | ? | –
CN(C)CCCN(C(=O)c1ccc(S(=O)(=O)N(C)Cc2ccccc2)cc1)c1nc2cc3c(cc2s1)OCO3 | – | 8.9µM | – | ? | – | –
O=C1CC(SC2=NCCS2)C(=O)N1c1ccc(Br)cc1 (centres undefined) | – | – | – | – | – | –
COc1ccc(-c2nc3ccccc3c(=O)n2NC(=S)N(C)C)cc1 | – | – | – | – | – | –
CC(=O)Oc1cccc(N2C(=O)c3ccc(C(=O)Nc4cccnc4)cc3C2=O)c1 | – | – | – | – | – | –
O=c1c(-c2ccccc2)nc2cnc(N3CCNCC3)nc2n1C1CC1 | · | – | · | – | · | ·
CNCCCCc1cnc(C)c2[nH]c3ccccc3c12 | · | – | · | – | · | ·
O=C(CCN1C(=O)/C(=C/c2ccccc2F)SC1=S)NCCCN1CCOCC1 | – | – | – | – | – | –
Cn1c2ccccc2c2cc(C(=O)NNC(=O)CCl)sc21 | ? | 14µM | – | – | – | –
NNc1nc(-c2ccccc2)cc(-c2ccccc2)n1 | ? | 4.5µM | – | – | ? | –
CCOC(=O)c1sc(NC(=O)c2cc3c(s2)CCC(C)C3)nc1C (centres undefined) | ? | 0.25µM | – | – | – | –
Cc1ccc(NC(=S)NCCC(c2ccccc2)c2ccccc2)c(C)c1 | ? | 3.55µM | – | –[0.365 µM] | – | –
CC(=O)OC[C@@H]1O[C@@H](O/N=C2/C[C@@H](O)[C@@H](O)[C@@H]3[C@@H]4C(=O)N(Cc5ccc6c(c5)OCO6)C(=O)[C@H]4CC[C@H]23)[C@H](OC(C)=O)[C@H](OC(C)=O)[C@@H]1OC(C)=O | · | –[10 µM] | · | –[10 µM] | · | ·
O=C(Nc1nc(-c2ccccn2)cs1)C1COc2ccccc2O1 (centres undefined) | ? | 0.89µM | ? | 0.2µM | ? | –
CCN(Cc1nc2ccccc2c(=O)[nH]1)Cc1nc2cc(OC)c(OC)cc2c(=O)[nH]1 | – | 1.26µM | – | 2.24µM | – | –
C=Cc1c(C)/c2[n-]/c1=C\c1[n-]c(c(CC)c1C)/C=c1\[n-]c3c(c1C)C(=O)C(C(=O)[O-])C=3c1[n-]c(c(C)c1CCC(=O)[O-])\C=2.[Cu].[Na+].[Na+] (centres undefined) | · | ? | · | – | · | ·
CCCCCC(=O)NC(=S)Nc1ccc(N2CCCCC2)c(Cl)c1 | ? | 1.6µM | – | 7.1µM | – | –
